# Source: PubChem (National Center for Advancing Translational Sciences (NCATS))
# This is a sample that favours compounds with a hit; in the whole collection about 8.1% have one here.
# SW480 rerep = inducers of DNA re-replication in SW480 colon cancer cells. 340,000 tested, 1.8% active. AID 624297. SW480 DNA re-replication, Hoechst DNA content imaging, 48 h. Potency, µM (doses to about 46.1 µM), hits mostly activators; also: nearly all actives have a fitted effect of over 55% in size
#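 Per well, 250 cells were exposed to pinned compound for 48 hr. Nuclear DNA was visualised with Hoechst (40 min, 37 C) and total object intensity recorded by fluorescence scanning.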
# MCF10A rerep = induces DNA re-replication in MCF 10a normal breast cells. MCF 10A DNA re-replication, Hoechst nuclear intensity, 48 h. Potency, µM (series often up to 46.1 µM), actives largely listed as activators. 350,000 tested, 2.9% active; also: nearly all actives have a fitted effect of over 50% in size
# KB-3-1 tox = KB-3-1 parental cell cytotoxicity; 400,000 tested, 1.4% active; Potency, µM (titrated, usually from 46.1 µM), most hits filed as cytotoxic; KB-3-1 viability, CellTiter-Glo ATP luminescence, 72 h; also: nearly all actives have a fitted effect of over 60% in size
#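 Multi-concentration cytotoxicity screen in KB-3-1 cells grown in DMEM lacking phenol red with 10% FBS. After 72 h at 37 °C with compound, ATP-dependent luminescence was recorded.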
# ELG1 DNA repair = ELG1-dependent DNA repair inhibition | HEK293T ELG1-luciferase reporter, luminescence, 16 h; DNA damage induced by 5-fluorouridine | Potency, µM (doses to about 46.1 µM), usual class: inhibitors | 330,000 tested, 2.3% active; also: nearly all actives have a fitted effect of over 55% in size
#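 HEK293T cells expressing luciferase-tagged ELG1 (2,000/well) received 5-Fluorouridine plus compound or DMSO for 16 hr at 37 °C. Luciferase was read by ONE-Glo luminescence after 30 min at room temperature.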
# KB-V1 cytotox = kills drug-selected multidrug resistant KB-V1 cells. KB-V1 MDR cells viability, CellTiter-Glo, 72 h. 400,000 tested, 3.4% active. Potency, µM (series often up to 46.1 µM), usual class: cytotoxic; also: nearly all actives have a fitted effect of over 60% in size
#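 Cytotoxicity toward P-gp-expressing KB-V1 cells was determined as loss of CellTiter-Glo luminescence after 72 h at 37 degrees C. Compounds were tested in quantitative HTS format across a concentration range, with curves fitted to normalized data.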
# Hits are given with their value; n = inactive; u = inconclusive; x = no result given; [ ] = remark or other dose. Calls follow the shape of the dose curve; as a rule, active = well fitted curve in the direction sought with a large enough effect; inconclusive = small, poorly fitted or top-dose-only effect, or another doubt; inactive = no such curve, though single readings can be large; an effect the other way counts as inactive or inconclusive.
SMILES,SW480 rerep,MCF10A rerep,KB-3-1 tox,ELG1 DNA repair,KB-V1 cytotox
COc1ccc(-c2nc3ccc(C)cn3c2Cc2ccsc2)cc1OC,x,x,n,x,23.1µM
COc1ccc(C(=O)N/N=C/c2sc3ccccc3c2O)cc1,5.2µM,u,7.3µM,u,u
CCN(CC)CCN(Cc1cc2cc(C)ccc2[nH]c1=O)C(=O)Nc1ccccc1OC,n,n,n,n,n
Cc1cc(C(C)(C)C)cc(C)c1Cn1c2[n+](c3ccc(C(F)(F)F)cc31)CCCCC2,n,u,u,15µM,n
O=C(NC1CCCC1)C(C1CC1)n1c(-c2cc3ccccc3[nH]2)nc2ccccc21 (centres undefined),x,x,n,x,u
COc1cc(C(=O)NCCOc2cc(C)cc(C)c2)cc(OC)c1OC,7.3µM,21µM,4.6µM,u,5.8µM
COc1ccc(Nc2nnc(-c3cc4cc(Cl)ccc4oc3=O)s2)cc1,x,x,n,x,n
Cc1ccc(CSCC(=O)N/N=C/c2ccc(OCC(=O)Nc3ccc(C)cc3)cc2)cc1,n,u,n,u,u
Cc1ccc(Nc2nc(N)c([N+](=O)[O-])c(N3CCOCC3)n2)cc1C,n,n,n,13µM,n
CCOC(=O)c1cc2c(=O)n3ccccc3nc2n(Cc2ccco2)c1=NC(=O)c1cccnc1,6.5µM,u,n,u,n
CCC(C)(C)c1ccc(Oc2ccc(N)cc2)cc1,n,15µM,n,n,n
Cc1cc(C)cc(NC(=O)c2cccc(C(=O)Nc3cc(C)cc(C)c3)c2)c1,x,x,n,x,n
C=CC[n+]1ccnc2ccccc21,x,x,n,x,n
CCc1cccc(C)c1NC(=O)COC(=O)c1c2c(nc3ccccc13)/C(=C\c1cccs1)CCC2,18.4µM,10.3µM,n,14.6µM,14.6µM
CN(c1ccc(OCCOc2ccccc2Cl)cc1)S(=O)(=O)c1ccccc1,u,n,n,n,16µM
CC(=O)Nc1ccc(S(=O)(=O)N2CCCc3ccccc32)cc1,4.61µM,9.2µM,n,u,u
Cc1csc(NC(=O)CCn2c(=O)sc3ccccc32)n1,n,u,n,u,23µM
CCCCCC1CCC(C(=O)NCCN2CCOCC2)CC1 (centres undefined),n,n,n,n,n
COc1ccc(S(=O)(=O)N(CC(=O)Nc2ccccc2Br)Cc2ccccc2)cc1,x,x,16µM,x,u
O=C1NC(=S)S/C1=C\c1cc(Cl)ccc1Cl,n,u,u,x,u
Cc1nc(/C=C/c2ccccc2)[nH]c(=O)c1-c1ccccc1,u,u,u,u,18µM
CCCNC(=O)c1ccccc1NC(=O)COc1cccc2c1OC(C)(C)C2,n,u,n,14.6µM,u
Cc1ccc(-c2nnc(N3CCN(C(=O)CN4CCOCC4)CC3)c3ccccc23)cc1,n,n,n,n,13µM
CC(C)c1nc2sc3c(SCC(=O)NCc4ccco4)ncnc3c2c2c1CCC2,n,14.6µM,n,n,n
O=C(C1CCN(Cc2cc(Cl)ccc2O)CC1)N1CCN(Cc2ccccc2)CC1,n,n,u,n,10µM
SMILES,SW480 rerep,MCF10A rerep,KB-3-1 tox,ELG1 DNA repair,KB-V1 cytotox
COc1cccc(N2CCN(CC(=O)Nc3ccc(SC(F)F)cc3)CC2)c1,n,n,n,n,n
COc1ccc(CCN(C)Cc2ccc(OC)c(OCc3ccccc3)c2)cc1OC,u,n,u,n,n
Cc1ccc(NN2C(=O)C=CC2=O)cc1,n,n,n,u,n
Cc1cc2c(cc(C(=O)OCC(=O)NCc3cccs3)n2C(C)C)o1,8.2µM,2.91µM,9.2µM,n,u
CC(C)C(=O)NNC(=O)CN1CCN(c2nc(-c3ccccc3)cs2)CC1,n,n,n,n,n
S=C(NN=Cc1ccccn1)N(Cc1ccccn1)Cc1ccccn1,5.8µM,13µM,6.51µM,x,u
O=C(CS(=O)CC(=O)N(c1ccccc1)C(C(=O)NC1CCCC1)c1cccs1)Nc1ccc(F)cc1 (centres undefined),n,n,n,n,n
CCN=c1scc(-c2ccco2)n1/N=C/c1ccc(OC)c(O)c1,n,u,n,x,u
COc1cc2c(cc1OC)C(C(N)=O)NCC2 (centres undefined),n,n,n,x,n
CCN(CC)C(=O)CSc1nnc(-n2nc(C)cc2C)c2ccccc12,n,n,n,u,13µM
COc1ccc(CCNc2nc(-c3ccc(O)cc3)cs2)cc1OC,n,u,n,23µM,n
CCOc1ccc(CCNC(=O)C2CC(=O)N(CCc3ccccc3)C2)cc1OCC (centres undefined),n,n,n,n,n
Cc1snc(SCC(=O)c2ccc(Cl)cc2)c1C#N,n,n,n,u,21µM
COCCSc1nnc(NC(=O)Cc2ccc(OC)c(OC)c2)s1,23.1µM,n,u,u,u
O=C(/C=C/c1ccc(F)cc1)NC(=S)Nc1ccccc1C(=O)NC1CCCCC1,u,u,n,n,16µM
CN(C)c1nc(SCCOC(=O)Nc2ccccc2)nc(N(C)C)n1,n,n,n,u,14.6µM
CCOC(=O)c1c(-c2ccccc2)csc1NC(=O)CSc1nnc(C)s1,n,u,u,u,u
CCOc1ccc2nc(NCCCNC(=O)c3cc(OC)c(OC)c(OC)c3)c(C#N)cc2c1,10µM,u,n,6.5µM,n
CSC1=NC(C)(C)C=C(/C=C/c2ccc(Cl)cc2Cl)N1,14.6µM,u,u,n,n
CCOC(=O)C1CCCN(C(=O)Cn2c(=O)cc(C)c3c(C)nn(C)c32)C1 (centres undefined),x,x,n,x,n
CCCCc1ccc(NC(=O)CSc2nc(=O)n(CCN(CC)CC)c3c2CCCC3)cc1,u,n,u,n,26µM
Cc1cc(C)c(NC(=O)CN2C(=O)CCn3nc(-c4cccn4C)cc32)c(C)c1,x,x,n,x,n
Cc1ccc2[nH]c3c(N4CCN(Cc5ccc6c(c5)OCO6)CC4)ncnc3c2c1,x,x,x,23µM,x
Cc1ccc2c(c1)C(c1ccccc1)N(C(=O)c1ccccc1)CC(=O)N2 (centres undefined),n,u,n,n,n
COC(=O)c1ccccc1NC(=O)c1cc[n+]([O-])cc1,u,u,n,n,n
SMILES,SW480 rerep,MCF10A rerep,KB-3-1 tox,ELG1 DNA repair,KB-V1 cytotox
Cn1c(=O)c2c(nc(CN3CCN(Cc4ccccc4)CC3)n2Cc2ccc(Cl)cc2)n(C)c1=O,u,u,u,21µM,n
O=C(Cn1cnc2c(cnn2-c2ccccc2)c1=O)N1CCOCC1,n,n,u,n,n
COc1ccc(C(CC(=O)c2ccc(C)cc2)Nc2ccc([N+](=O)[O-])cc2)cc1 (centres undefined),n,u,u,n,u
CCN(CC)c1ccc2c(C)c(CO)c(=O)oc2c1,13µM,u,n,u,n
COc1cccc(-c2noc(C3CCCN(S(=O)(=O)c4cccc(Cl)c4C)C3)n2)c1 (centres undefined),n,n,n,n,14.6µM
O=C(Cc1cccc2ccccc12)Nc1ccc(OC(F)F)c(Cl)c1,n,n,u,u,21µM
